The target of experiment [1] is Estrogen receptor (Homo sapiens) (UniProt P03372). In words: OT_ER_ERaERa_0480: Odyssey Thera (OT) 8-hour HEK293T Protein-Complementation Assay for Estrogen Receptor-alpha/-alpha Homodimer (AID 2283351).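 Note: rise in fluorescence from reassembled reporter fragments on ERα LBD homodimer in nucleus or whole cell.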 Put shortly: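 HEK293T cells stably expressing a PCA pair of ER alpha LBD (residues 310-547) were dosed for 8 hours. The gain in fluorescence intensity, nuclear for agonists and whole-cell for antagonists, was measured by laser scanning cytometry against DMSO vehicle.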

Experiment [2] concerns the target Estrogen receptor (Homo sapiens) + Estrogen receptor beta (Homo sapiens) (UniProt P03372+Q92731). In words: OT_ER_ERaERb_1440: Odyssey Thera (OT) 24-hour HEK293T Protein-Complementation Assay for Estrogen Receptor-alpha/-beta Homodimer (AID 2283356).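 Note: heteromer of ER alpha and ER beta binding domains; hits raise reporter fluorescence and both agonists and antagonists give an increase.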 Put shortly:
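Readout: mean fluorescence intensity in nucleus (agonists) or nucleus plus cytoplasm (antagonists), read by laser scanning cytometer after 24 h compound exposure of HEK293T cells carrying ERα/ERβ LBD fragment-complementation constructs; DMSO baseline.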

Experiment [3] has as its target Estrogen receptor beta (Homo sapiens) (UniProt Q92731). In words: OT_ER_ERbERb_0480: Odyssey Thera (OT) 8-hour HEK293T Protein-Complementation Assay for Estrogen Receptor-beta/-beta Homodimer (AID 2283357).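 Note: active means signal gain over DMSO baseline.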 The method, boiled down:
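ER-beta LBD homodimer PCA stably expressed in HEK293T; 8 h compound exposure, then formaldehyde fixation and Draq5 staining. Gain in nuclear/cytoplasmic fluorescence intensity versus DMSO vehicle, read on laser scanning cytometer.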

Experiment [4] addresses human Thyroid Receptor Alpha (TRa), THRA (gene 7067) (UniProt P10827). In words: NVS_NR_hTRa_Antagonist: NovaScreen (NVS) Nuclear Receptor Binding Assay for human Thyroid Receptor Alpha Antagonism (TRa) (AID 2283362).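 Note: activity is loss of signal relative to DMSO baseline.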 Put shortly:
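AlphaLISA chemiluminescent immunoassay readout, taken 1 h post-dosing in a cell-free system with extracted protein. Activity was scored as signal loss against DMSO negative control, from duplicate single-concentration (25 uM) testing followed by concentration-response follow-up.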

The target in experiment [5] is human Peroxisome Proliferator-activated Receptor alpha (PPARa), PPARA (gene 5465) (UniProt Q07869). In words: NVS_NR_hPPARa: NovaScreen (NVS) Nuclear Receptor Binding Assay for human Peroxisome Proliferator-activated Receptor alpha (PPARa) (AID 2283359).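 Note: activity means loss of TR-FRET signal versus DMSO baseline.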 Put shortly:
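Loss of TR-FRET binding signal relative to DMSO was measured 1 h after chemical addition to extracted receptor protein. Chemicals were first tested in duplicate at 25 uM, and actives were followed up in concentration series.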

Experiment [6] concerns the target Retinoic acid receptor alpha (Homo sapiens) (UniProt P10276). In words: NVS_NR_hRARa_Agonist: NovaScreen (NVS) Nuclear Receptor Binding Assay for human Retinoic Acid Alpha Receptor Agonism (RAR) (AID 2283361). The method, boiled down:
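Agonist-mode TR-FRET binding format using extracted protein, measured at 2 h post-dosing. Initial duplicate single-point screen at 25 uM preceded concentration series for actives; activity was normalized to DMSO baseline.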

Experiment [7] has the same target. In words: NVS_NR_hRAR_Antagonist: NovaScreen (NVS) Nuclear Receptor Binding Assay for human Retinoic Acid Alpha Receptor Antagonism (RAR) (AID 2283358). Put shortly:
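RARalpha antagonism was read by TR-FRET as loss of binding signal versus DMSO, 2 h after chemical addition, in a biochemical format. Single-concentration duplicates (25 uM) were run first, and actives were retested in concentration series.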

Experiment [8] deals with Androgen Receptor/SRC-1 Co-activator, AR (gene 367) (UniProt P10275). In words: OT_AR_ARSRC1_0960: Odyssey Thera (OT) 16-hour HEK293T Protein-Complementation Assay for Androgen Receptor/SRC-1 Co-activator (AID 2283353).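 Note: actives raise the signal above DMSO so potency reflects increased AR and SRC-1 complex.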 The method, boiled down: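 Endpoint is gain-of-signal N/C fluorescence ratio in the 488 nm channel versus DMSO, from at least 400 cells per image, measured 16 h post-dosing. Cells: HEK293T stably carrying split-Venus AR/SRC-1 complementation constructs.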

Experiment [9] has the same target. In words: OT_AR_ARSRC1_0480: Odyssey Thera (OT) 8-hour HEK293T Protein-Complementation Assay for Androgen Receptor/SRC-1 Co-activator (AID 2283354).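 Note: hits raise the complementation signal above DMSO so AC50 marks enhancers.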 Put shortly:
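Reconstituted split-Venus YFP signal from AR–SRC-1 interaction, read by imaging 8 h post-dose in stable HEK293T lines. The 488 nm nucleus-to-cytoplasm ratio (≥400 cells/image) was fitted upward against DMSO.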

From PubChem BioAssay (EPA / NIEHS) come the findings set out here.

Records with an inconclusive call do not appear. A structure can be active in one record and inactive in another. Activity calls are given as the source filed them. Rule for the calls: active = hit-call score of the fitted dose curve at least 0.9, where 1 is the maximum; inconclusive = response in the unintended direction; inactive = score below 0.9.

human Peroxisome Proliferator-activated Receptor alpha (PPARa), PPARA (gene 5465), sequence (Q07869 whole entry, looked up): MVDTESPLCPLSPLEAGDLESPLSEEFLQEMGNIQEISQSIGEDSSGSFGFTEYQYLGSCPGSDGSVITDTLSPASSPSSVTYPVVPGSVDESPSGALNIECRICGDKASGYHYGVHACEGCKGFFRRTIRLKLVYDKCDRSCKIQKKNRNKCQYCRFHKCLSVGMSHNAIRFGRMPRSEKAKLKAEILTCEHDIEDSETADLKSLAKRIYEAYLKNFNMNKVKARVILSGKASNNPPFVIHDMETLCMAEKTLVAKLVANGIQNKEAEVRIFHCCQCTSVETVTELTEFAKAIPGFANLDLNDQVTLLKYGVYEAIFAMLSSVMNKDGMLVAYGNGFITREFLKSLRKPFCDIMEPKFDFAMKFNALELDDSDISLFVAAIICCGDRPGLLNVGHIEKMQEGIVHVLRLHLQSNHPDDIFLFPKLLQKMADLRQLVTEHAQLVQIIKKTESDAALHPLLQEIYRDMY
Retinoic acid receptor alpha (Homo sapiens), sequence (P10276 whole entry, looked up): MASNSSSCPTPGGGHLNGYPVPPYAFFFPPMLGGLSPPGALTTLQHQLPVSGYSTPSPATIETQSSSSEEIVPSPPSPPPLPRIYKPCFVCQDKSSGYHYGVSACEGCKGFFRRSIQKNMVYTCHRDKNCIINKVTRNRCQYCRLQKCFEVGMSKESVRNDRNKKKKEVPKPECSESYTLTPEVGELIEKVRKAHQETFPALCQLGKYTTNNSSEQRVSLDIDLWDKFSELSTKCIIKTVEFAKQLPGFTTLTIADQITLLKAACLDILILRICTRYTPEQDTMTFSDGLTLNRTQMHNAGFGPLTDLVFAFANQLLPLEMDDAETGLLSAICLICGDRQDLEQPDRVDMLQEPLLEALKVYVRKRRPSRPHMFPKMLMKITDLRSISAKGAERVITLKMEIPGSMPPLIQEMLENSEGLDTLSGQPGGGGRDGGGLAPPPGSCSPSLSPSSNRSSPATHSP
human Thyroid Receptor Alpha (TRa), THRA (gene 7067), sequence (P10827 whole entry, looked up): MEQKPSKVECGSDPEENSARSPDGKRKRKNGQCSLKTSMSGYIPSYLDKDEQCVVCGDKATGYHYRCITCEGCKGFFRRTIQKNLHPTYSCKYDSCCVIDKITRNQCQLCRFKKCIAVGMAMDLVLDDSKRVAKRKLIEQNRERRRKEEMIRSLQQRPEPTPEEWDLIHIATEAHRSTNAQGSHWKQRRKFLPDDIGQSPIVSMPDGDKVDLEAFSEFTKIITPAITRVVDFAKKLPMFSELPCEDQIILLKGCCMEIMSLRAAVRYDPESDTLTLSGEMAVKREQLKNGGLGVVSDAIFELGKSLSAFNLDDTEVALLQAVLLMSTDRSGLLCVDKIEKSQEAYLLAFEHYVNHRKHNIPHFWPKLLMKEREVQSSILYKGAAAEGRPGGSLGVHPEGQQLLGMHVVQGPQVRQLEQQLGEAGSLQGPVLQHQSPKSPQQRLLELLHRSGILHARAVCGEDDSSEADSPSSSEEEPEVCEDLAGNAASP
Androgen Receptor/SRC-1 Co-activator, AR (gene 367), sequence (P10275 whole entry, looked up): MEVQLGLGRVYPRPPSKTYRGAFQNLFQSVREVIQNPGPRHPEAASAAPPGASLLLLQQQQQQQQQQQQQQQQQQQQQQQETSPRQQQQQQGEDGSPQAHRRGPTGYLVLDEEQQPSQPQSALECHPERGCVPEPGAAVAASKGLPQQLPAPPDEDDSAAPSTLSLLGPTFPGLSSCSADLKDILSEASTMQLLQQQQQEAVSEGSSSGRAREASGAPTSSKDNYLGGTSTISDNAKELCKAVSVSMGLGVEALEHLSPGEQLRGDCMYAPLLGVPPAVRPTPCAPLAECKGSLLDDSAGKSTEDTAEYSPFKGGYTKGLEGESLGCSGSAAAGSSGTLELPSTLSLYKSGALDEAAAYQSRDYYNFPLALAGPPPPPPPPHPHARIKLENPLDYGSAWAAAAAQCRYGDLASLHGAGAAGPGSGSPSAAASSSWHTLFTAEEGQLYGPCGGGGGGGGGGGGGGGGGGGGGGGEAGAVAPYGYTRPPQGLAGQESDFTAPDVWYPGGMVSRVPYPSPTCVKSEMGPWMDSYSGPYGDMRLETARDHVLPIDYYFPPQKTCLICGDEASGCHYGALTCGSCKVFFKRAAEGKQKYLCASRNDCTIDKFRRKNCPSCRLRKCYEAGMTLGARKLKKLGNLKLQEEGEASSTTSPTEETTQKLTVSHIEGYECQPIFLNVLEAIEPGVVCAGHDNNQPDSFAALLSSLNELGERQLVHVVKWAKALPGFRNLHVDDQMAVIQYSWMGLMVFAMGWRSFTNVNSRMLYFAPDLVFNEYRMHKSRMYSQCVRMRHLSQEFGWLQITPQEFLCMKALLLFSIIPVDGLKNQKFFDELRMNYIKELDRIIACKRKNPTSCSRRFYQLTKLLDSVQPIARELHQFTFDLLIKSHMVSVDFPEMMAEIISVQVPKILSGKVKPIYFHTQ
Estrogen receptor (Homo sapiens) + Estrogen receptor beta (Homo sapiens), sequence (P03372 whole entry, looked up, the tested form may be a part): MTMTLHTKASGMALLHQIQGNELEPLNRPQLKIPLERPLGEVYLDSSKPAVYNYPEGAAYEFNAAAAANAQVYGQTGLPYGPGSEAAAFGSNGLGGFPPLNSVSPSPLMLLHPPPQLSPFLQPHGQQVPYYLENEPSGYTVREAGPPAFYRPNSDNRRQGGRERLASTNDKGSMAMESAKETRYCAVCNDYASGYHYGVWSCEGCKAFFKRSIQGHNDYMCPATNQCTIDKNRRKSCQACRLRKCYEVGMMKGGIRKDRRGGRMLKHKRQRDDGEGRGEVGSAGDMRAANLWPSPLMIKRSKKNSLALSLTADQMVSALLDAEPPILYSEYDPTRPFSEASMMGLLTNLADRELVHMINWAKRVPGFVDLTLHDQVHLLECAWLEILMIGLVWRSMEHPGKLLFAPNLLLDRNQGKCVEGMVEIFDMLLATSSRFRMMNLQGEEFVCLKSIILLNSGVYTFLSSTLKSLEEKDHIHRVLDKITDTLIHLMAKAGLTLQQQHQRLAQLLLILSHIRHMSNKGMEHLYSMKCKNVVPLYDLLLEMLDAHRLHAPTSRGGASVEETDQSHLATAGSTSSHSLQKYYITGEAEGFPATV
Estrogen receptor (Homo sapiens) + Estrogen receptor beta (Homo sapiens), sequence (Q92731 whole entry, looked up, the tested form may be a part): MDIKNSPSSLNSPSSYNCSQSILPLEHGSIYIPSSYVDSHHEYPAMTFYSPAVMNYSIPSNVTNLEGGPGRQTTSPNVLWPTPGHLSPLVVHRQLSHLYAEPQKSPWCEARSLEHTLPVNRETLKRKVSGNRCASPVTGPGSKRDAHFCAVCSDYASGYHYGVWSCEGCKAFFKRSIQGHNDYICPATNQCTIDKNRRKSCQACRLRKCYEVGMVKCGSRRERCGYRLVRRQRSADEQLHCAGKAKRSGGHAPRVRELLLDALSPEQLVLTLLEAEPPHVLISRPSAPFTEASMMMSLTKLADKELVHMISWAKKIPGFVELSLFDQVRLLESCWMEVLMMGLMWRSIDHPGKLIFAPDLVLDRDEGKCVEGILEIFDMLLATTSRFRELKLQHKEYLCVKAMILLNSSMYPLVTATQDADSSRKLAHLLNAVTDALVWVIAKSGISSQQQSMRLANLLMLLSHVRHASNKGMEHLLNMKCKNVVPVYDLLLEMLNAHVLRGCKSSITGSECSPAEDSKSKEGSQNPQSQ
Estrogen receptor (Homo sapiens), sequence (P03372 whole entry, looked up, the tested form may be a part): as the sequence (P03372 whole entry, looked up, the tested form may be a part) above
Estrogen receptor beta (Homo sapiens), sequence (Q92731 whole entry, looked up, the tested form may be a part): as the sequence (Q92731 whole entry, looked up, the tested form may be a part) above

Regarding `CN(C)C=O`, the compound was called inactive in experiment [1], in [2] and in experiment [3].
Consider `c1ccc2cc3c(ccc4ccccc43)cc2c1`, for which the result in [1] and in experiment [4] was inactive.
With `ClC1=C(Cl)C(Cl)(Cl)C(Cl)=C1Cl`, the call in experiment [1] and in experiment [3] was inactive.
Broadly, the AC50 is the concentration at which the activity in the assay is half-maximal. Turning to `CCCCCCCC(=O)O`, the call in experiment [1] was inactive. Also, the half-maximal activity concentration (AC50) in experiment [2] was 17.1 µM (active); in experiment [3], 50 µM (active); in experiment [5], 4.38 µM (active).
For the compound `Nc1cccc2c(N)cccc12`, the call in experiment [1], in [2] and in experiment [3] was inactive. Further, in experiment [6], the AC50 was 20.5 µM (active).
As for `CC1=C(/C=C/C(C)=C/C=C/C(C)=C/C(=O)O)C(C)(C)CCC1`, the call in experiment [1], in [7] and in experiment [5] was inactive.
`O=C(O)Cc1cc(I)c(Oc2cc(I)c(O)c(I)c2)c(I)c1`: the result in [1], in experiment [2], in experiment [3], in experiment [7] and in experiment [5] was inactive.
Turning to `CCOC(=O)CC(O)(CC(=O)OCC)C(=O)OCC`, the compound was called inactive in [1], in experiment [3] and in [5].
On to `CC(C)(C)c1ccc(O)c(C(C)(C)C)c1`, for which the compound was classed as inactive in experiment [1], in experiment [2], in experiment [3], in [5] and in experiment [4].
With `CC[C@H](c1ccc(O)cc1)[C@@H](CC)c1ccc(O)cc1`, the AC50 was 35.6 µM (active) in experiment [8] and 100 nM (active) [middle of 5 runs] in experiment [2]. For the same compound, the call in experiment [8], in [9] and in [5] was inactive.
Regarding `CC(C)CCCCCCOC(=O)CCCCC(=O)OCCCCCCC(C)C`, the outcome in experiment [1], in experiment [7] and in [6] was inactive.
Turning to `CCCCC(CC)COC(=O)CCCCC(=O)OCC(CC)CCCC` (centres undefined), the compound was classed as inactive in experiment [1], in experiment [2], in experiment [3] and in [6].
With `CCc1ccc(CCOc2ccc(CC3SC(=O)NC3=O)cc2)nc1` (centres undefined), the AC50 in [1] was 76.7 µM (active). Besides, the result in [2], in [3] and in [5] was inactive.
As for `c1ccc2c(c1)Cc1ccccc1-2`, the outcome in experiment [1], in [2], in experiment [3] and in [7] was inactive.
Take `CCN(CC)CCNc1ccc(CNC=O)c2sc3ccc(OC)cc3c(=O)c12`: the result in [1] and in [3] was inactive. The results for the AC50 in experiment [6] and in experiment [4] were 8.9 µM (active) and 15.1 µM (active), respectively.
Turning to `C=C(C)C(=O)OCCC(F)(F)C(F)(F)C(F)(F)C(F)(F)C(F)(F)C(F)(F)F`, the compound was called inactive in experiment [1], in experiment [2] and in experiment [3].
On to `CN1CCC[C@H]1c1cccnc1`, for which the compound was classed as inactive in experiment [1], in [2] and in [3].
`CC[C@H](C)[C@@H](C(=O)O)n1sc2ccccc2c1=O`: the result in experiment [1], in experiment [2] and in experiment [3] was inactive.
Turning to `Cc1cc(C)c(O)c(C)c1`, the outcome in [1] and in experiment [5] was inactive.
For the compound `CCCCCCCCOC(=O)CCCCCCCCC(=O)OCCCCCCCC`, the outcome in experiment [1], in experiment [2], in experiment [3] and in experiment [5] was inactive.
On to `CCCOC(=O)c1ccc(O)cc1`, for which the values for the AC50 in experiment [1], in experiment [2] and in [3] were 38.4 µM (active), 15.5 µM (active) and 7.31 µM (active), respectively. The call in experiment [5] was inactive.
In the case of `CCCCCCCCCCCCCCCS(=O)(=O)Oc1ccccc1`, the result in experiment [1], in experiment [2] and in experiment [3] was inactive.
For `CCCCCCCCCCCCN1CCCC1=O`, the result in [2] and in experiment [3] was inactive.
For `COCC(C)OCC(C)O` (centres undefined), the compound was classed as inactive in experiment [8], in [9] and in experiment [2].
`CCCCCCC(=O)O`: the result in experiment [1], in experiment [2] and in experiment [3] was inactive.
On to `CC(C)(C)c1cc(C(C)(C)C)c(O)c(C(C)(C)C)c1`, for which the call in [1] and in experiment [5] was inactive. For the same compound, the values for the AC50 in [2] and in experiment [3] were 73.3 µM (active) and 29.3 µM (active), respectively.
